Source: PubChem BioAssay (NCI)
This is part of a sample that, as a whole, favours compounds with a hit. Of some 83,000 tested, about 20% had one in any assay.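 Method: cells in 96-well plates; compound added at one concentration; 48 h incubation; percent growth measured; values under 10 scored active.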 Active and inactive are the calls of the source.

What was measured:
Test in all cases: NCI-60 one-dose screen, 48 h (100 = growth as untreated, 0 = no growth, -100 = all killed)
Conditions in all cases: 10 µM unless noted
[1] = system: DU-145 prostate
[2] = system: K-562 leukemia
[3] = system: MALME-3M melanoma
[4] = system: MDA-MB-231 breast
[5] = system: RXF 393 renal
[6] = system: SF-268 CNS
[7] = system: SF-295 CNS
[8] = system: SF-539 CNS
[9] = system: UACC-257 melanoma
[10] = system: M14 melanoma

Measured: growth

COc1cnc2c(c1)C(=O)c1c-2n(CCCn2ccnc2)c(=O)c2cc(F)ccc12
active: [1] -56.4% | [2] -4.93% | [3] -52.2% | [4] 5.66% | [5] -55.9% | [6] 3.73% | [7] -5.57% | [8] -60.6% | [9] -34.7% | [10] -39.9%

O=C(N/N=C/c1cccc(O)c1O)c1ccccc1
active: [7] -1.63% | [8] 6.6%
inactive: [1] 33% | [2] 15.6% | [3] 20.4% | [4] 30.6% | [5] 29.7% | [6] 18.4% | [10] 15%

Nc1nc(Nc2ccccc2SSc2ccccc2Nc2nc(N)nc(C(Cl)(Cl)Cl)n2)nc(C(Cl)(Cl)Cl)n1
inactive: [1] 82.3% | [2] 52.8% | [3] 75% | [4] 44.1% | [5] 67.2% | [6] 50.5% | [7] 27.4% | [8] 84.3% | [9] 100% | [10] 67%

CC[N+](CCCCCCCCCC[N+](CC)(c1ccccn1)c1ccccn1)(c1ccccn1)c1ccccn1
inactive: [1] 13.6% | [4] 15.9% | [5] 46.1% | [6] 17.1% | [8] 11% | [10] 10.3%
active: [2] -2.68% | [3] -10.7% | [7] -71.2% | [9] -19.2%

CC1=C([Se]CC(OC(=O)[C@@H](CSSC(C)(C)C)NC(=O)C(C)(C)C)C(=O)NCCCCCC(=O)OCc2ccccc2)C(=O)c2ccccc2C1=O (stereo not given in full)
inactive: [1] 13.3%
active: [2] 7.91% | [3] -39.1% | [4] -15.3% | [5] -33.5% | [6] 7.11% | [7] -27.8% | [8] -69.4% | [9] -20.8% | [10] -32.5%

O=C1CNc2cc(Cl)ccc2N1
inactive: [1] 121% | [2] 104% | [3] 104% | [4] 98.3% | [5] 101% | [6] 103% | [7] 105% | [8] 106% | [9] 113% | [10] 114%

NC(=N\N=C/Cc1ccccc1)/C(N)=N\N=C\Cc1ccccc1
inactive: [1] 101% | [2] 103% | [3] 144% | [4] 97.7% | [5] 121% | [6] 94% | [7] 108% | [8] 93% | [9] 101% | [10] 105%

Nc1nc(SCc2cccnc2)c2ncn(C3OC(CO)C(O)C3O)c2n1 (stereo not given)
inactive: [1] 113% | [2] 113% | [3] 92.4% | [4] 94.7% | [5] 101% | [6] 90.6% | [7] 99.1% | [8] 95.1% | [9] 92.7% | [10] 97.8%

O=C(CNC(=O)c1cccc2ccccc12)Nc1ccccc1Cc1ccccc1
inactive: [1] 48.4% [5 µM] | [2] 12.3% [5 µM] | [3] 46.8% [5 µM] | [4] 64.1% [5 µM] | [5] 47.2% [5 µM] | [6] 48.6% [5 µM] | [7] 17.1% [5 µM] | [8] 26.7% [5 µM] | [9] 25.4% [5 µM] | [10] 10.6% [5 µM]

COc1ccc(/C=C2\CCc3ccccc3C2=O)cc1
inactive: [1] 98.2% | [2] 20.7% | [3] 86.1% | [4] 87.3% | [5] 103% | [6] 100% | [7] 32.5% | [8] 105% | [10] 99.2%

FCc1ncc(-c2ccc(C(F)(F)F)cc2)c(NC2CCCCCC2)n1
active: [1] -27.6% [100 µM] | [2] -2.97% [100 µM] | [3] -16.9% [100 µM] | [4] 0% [100 µM] | [5] 1.22% [100 µM] | [6] -0.671% [100 µM] | [7] -40.9% [100 µM] | [9] -6.1% [100 µM]

Cc1ncc(C(=O)Nc2ccc(CN3CCN(C)CC3)c(C(F)(F)F)c2)cc1C#Cc1cncc2ncccc12
inactive: [1] 66.9% | [4] 21.3% | [5] 36.7% | [6] 57.7% | [7] 82.6% | [8] 67%
active: [2] -10.7% | [3] 0.477% | [10] 5.36%
